Experimental data published in PubChem BioAssay AID1159580 (chemical genetic matrix, 2015).
About 2,000 (36%) of roughly 5,500 compounds were called active. Inconclusive results (about 18%) are left out. The list shows a part of the results. Values without a mark were called inactive. Cut-off read from the data, not from the text of the source: active = normalized growth mostly below about 0.91 (no sharp cut-off); inconclusive = no clear call, values can overlap the other calls; inactive = mostly above about 0.92.

Test: chemical genetic growth profiling, strain panel (AID 1159580);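 note: tested at 20 µM; growth read once vehicle control cultures reached saturation at 30 °C; 1 = growth at the plate median or of vehicle wells; lower values mean less growth of the strain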
Details: S. cerevisiae deletion strains, growth OD
[1] = locus YAL040C, strain CLN3, stronger effect = lower value
[2] = locus YCL061C, strain MRC1 (second series), stronger effect = lower value
[3] = locus YDR363W, strain ESC2, stronger effect = lower value
[4] = locus YER002W, strain NOP16, stronger effect = lower value
[5] = locus YJR075W, strain HOC1, stronger effect = lower value
[6] = locus YMR307W, strain GAS1, stronger effect = lower value
[7] = locus YNL153C, strain GIM3, stronger effect = lower value
[8] = locus YNL175C, strain NOP13, stronger effect = lower value
[9] = locus YNL197C, strain WHI3, stronger effect = lower value
[10] = locus YNL224C, strain SQS1, stronger effect = lower value
[11] = locus YNL322C, strain KRE1, stronger effect = lower value
[12] = locus YOR083W, strain WHI5 (second series), stronger effect = lower value
[13] = locus YAL013W, strain DEP1, stronger effect = lower value
[14] = locus YDR150W, strain NUM1, stronger effect = lower value
[15] = locus YPL055C, strain LGE1, stronger effect = lower value

Structure (SMILES): CCCC(=O)NCCc1c2n(c3ccc(OC)cc13)CCCc1ccccc1-2
- normalized growth [1]: 0.991
- normalized growth [2]: 1.01
- normalized growth [3]: 0.998
- normalized growth [4]: 0.996
- normalized growth (locus YGR078C, strain PAC10, stronger effect = lower value): 1.01
- normalized growth [5]: 0.995
- normalized growth [6]: 1.01
- normalized growth [7]: 0.984
- normalized growth [8]: 0.99
- normalized growth [9]: 0.995
- normalized growth [10]: 0.984
- normalized growth [11]: 1.01
- normalized growth [12]: 0.972

Structure (SMILES): CCCC(=O)NCCc1c2n(c3ccc(OC)cc13)Cc1ccccc1-2
- normalized growth [13]: 0.986
- normalized growth [1]: 1.08
- normalized growth [2]: 1.01
- normalized growth [14]: 1
- normalized growth [3]: 0.993
- normalized growth [4]: 0.995
- normalized growth (locus YNL128W, strain TEP1, stronger effect = lower value): 0.983
- normalized growth [7]: 0.754 (active)
- normalized growth [8]: 0.964
- normalized growth [9]: 0.97
- normalized growth [10]: 0.963
- normalized growth [11]: 0.995
- normalized growth [12]: 0.686 (active)
- normalized growth [15]: 1.01
- normalized growth (locus YPL241C, strain CIN2, stronger effect = lower value): 1.01

Structure (SMILES): CC[C@H]1OC(=O)C[C@@H](O)[C@H](C)[C@@H](O[C@@H]2O[C@H](C)[C@@H](O[C@H]3C[C@@](C)(O)[C@@H](O)[C@H](C)O3)[C@H](N(C)C)[C@H]2O)[C@@H](CC=O)C[C@@H](C)C(=O)/C=C/C(C)=C/[C@@H]1CO[C@@H]1O[C@H](C)[C@@H](O)[C@@H](OC)[C@H]1OC
- normalized growth (locus YAL021C, strain ccr4, stronger effect = lower value): 1.01
- normalized growth (locus YAL026C, strain drs2, stronger effect = lower value): 0.986
- normalized growth (locus YAL030W, strain snc1, stronger effect = lower value): 0.997
- normalized growth (locus YBL061C, strain skt5, stronger effect = lower value): 0.986
- normalized growth (locus YBR009C, strain hhf1, stronger effect = lower value): 1
- normalized growth (locus YBR023C, strain chs3, stronger effect = lower value): 0.988
- normalized growth (locus YBR171W, strain sec66, stronger effect = lower value): 0.987
- normalized growth (locus YBR231C, strain swc5, stronger effect = lower value): 0.989
- normalized growth (locus YBR279W, strain paf1, stronger effect = lower value): 0.994
- normalized growth (locus YCL011C, strain gbp2, stronger effect = lower value): 0.995
- normalized growth (locus YCL016C, strain dcc1, stronger effect = lower value): 1
- normalized growth (locus YCL061C, strain MRC1, stronger effect = lower value): 1.01
- normalized growth (locus YCL069W, strain vba3, stronger effect = lower value): 0.992
- normalized growth (locus YCR088W, strain abp1, stronger effect = lower value): 1
- normalized growth (locus YDL005C, strain med2, stronger effect = lower value): 0.986
- normalized growth (locus YDL040C, strain nat1, stronger effect = lower value): 0.99
- normalized growth (locus YDR001C, strain nth1, stronger effect = lower value): 0.997
- normalized growth (locus YDR069C, strain doa4, stronger effect = lower value): 0.995
- normalized growth (locus YDR137W, strain rgp1, stronger effect = lower value): 1.03
- normalized growth (locus YDR159W, strain sac3, stronger effect = lower value): 0.971
- normalized growth (locus YDR195W, strain ref2): 0.975
- normalized growth (locus YDR297W, strain sur2, stronger effect = lower value): 0.995
- normalized growth (locus YDR334W, strain swr1, stronger effect = lower value): 0.994
- normalized growth (locus YDR335W, strain msn5, stronger effect = lower value): 0.98
- normalized growth (locus YDR392W, strain spt3, stronger effect = lower value): 1.02
- normalized growth (locus YEL003W, strain gim4, stronger effect = lower value): 0.992
- normalized growth (locus YEL037C, strain rad23, stronger effect = lower value): 0.99
- normalized growth (locus YEL061C, strain CIN8 (second series), stronger effect = lower value): 0.992
- normalized growth (locus YER015W, strain faa2, stronger effect = lower value): 0.99
- normalized growth (locus YER016W, strain bim1, stronger effect = lower value): 0.991
- normalized growth (locus YER111C, strain swi4, stronger effect = lower value): 0.98
- normalized growth (locus YER155C, strain BEM2 (second series), stronger effect = lower value): 0.993
- normalized growth (locus YFR010W, strain ubp6, stronger effect = lower value): 0.988
- normalized growth (locus YGL167C, strain pmr1, stronger effect = lower value): 0.986
- normalized growth (locus YGL173C, strain kem1, stronger effect = lower value): 0.986
- normalized growth (locus YGL227W, strain vid30, stronger effect = lower value): 0.988
- normalized growth (locus YGL240W, strain doc1, stronger effect = lower value): 0.992
- normalized growth (locus YGL253W, strain hxk2, stronger effect = lower value): 0.98
- normalized growth (locus YHR013C, strain ard1, stronger effect = lower value): 0.985
- normalized growth (locus YHR027C, strain rpn1, stronger effect = lower value): 0.995
- normalized growth (locus YHR030C, strain SLT2, stronger effect = lower value): 0.953
- normalized growth (locus YHR079C, strain IRE1, stronger effect = lower value): 0.948
- normalized growth (locus YHR142W, strain chs7, stronger effect = lower value): 0.965
- normalized growth (locus YJL092W, strain hpr5, stronger effect = lower value): 0.986
- normalized growth (locus YJL095W, strain BCK1 (second series), stronger effect = lower value): 0.991
- normalized growth (locus YJL095W, strain BCK1, stronger effect = lower value): 0.962
- normalized growth (locus YJL115W, strain asf1, stronger effect = lower value): 0.983
- normalized growth (locus YJL129C, strain trk1, stronger effect = lower value): 0.971
- normalized growth (locus YJL154C, strain vps35, stronger effect = lower value): 0.994
- normalized growth (locus YJL164C, strain tpk1, stronger effect = lower value): 0.998
- normalized growth (locus YJL166W, strain qcr8, stronger effect = lower value): 0.991
- normalized growth (locus YJL187C, strain SWE1, stronger effect = lower value): 0.995
- normalized growth (locus YJR066W, strain TOR1, stronger effect = lower value): 0.918
- normalized growth (locus YKL160W, strain elf1, stronger effect = lower value): 0.993
- normalized growth (locus YKR026C, strain gcn3, stronger effect = lower value): 0.991
- normalized growth (locus YKR091W, strain srl3, stronger effect = lower value): 0.989
- normalized growth (locus YLL001W, strain dnm1, stronger effect = lower value): 0.977
- normalized growth (locus YLL026W, stronger effect = lower value): 0.995
- normalized growth (locus YLL041C, strain sdh2, stronger effect = lower value): 0.992
- normalized growth (locus YLR027C, strain aat2, stronger effect = lower value): 0.998
- normalized growth (locus YLR113W, strain HOG1, stronger effect = lower value): 0.954
- normalized growth (locus YLR221C, strain rsa3, stronger effect = lower value): 1
- normalized growth (locus YLR258W, strain gsy2, stronger effect = lower value): 0.995
- normalized growth (locus YLR262C, strain YPT6 (second series), stronger effect = lower value): 0.989
- normalized growth (locus YLR320W, strain mms22, stronger effect = lower value): 0.994
- normalized growth (locus YLR342W, strain FKS1, stronger effect = lower value): 0.984
- normalized growth (locus YLR357W, strain rsc2, stronger effect = lower value): 0.994
- normalized growth (locus YLR370C, strain arc18, stronger effect = lower value): 0.986
- normalized growth (locus YLR384C, strain iki3, stronger effect = lower value): 0.991
- normalized growth (locus YML120C, strain ndi1, stronger effect = lower value): 1
- normalized growth (locus YMR058W, strain fet3, stronger effect = lower value): 1
- normalized growth (locus YMR125W, strain sto1, stronger effect = lower value): 0.983
- normalized growth (locus YMR129W, stronger effect = lower value): 0.997
- normalized growth (locus YMR205C, strain PFK2, stronger effect = lower value): 0.986
- normalized growth (locus YMR231W, strain pep5, stronger effect = lower value): 0.999
- normalized growth (locus YNL071W, strain lat1, stronger effect = lower value): 0.993
- normalized growth (locus YNL183C, strain NPR1, stronger effect = lower value): 0.922
- normalized growth (locus YNL209W, strain ssb2, stronger effect = lower value): 0.993
- normalized growth (locus YNL248C, strain rpa49, stronger effect = lower value): 0.988
- normalized growth (locus YNL322C, strain KRE1 (second series), stronger effect = lower value): 0.985
- normalized growth (locus YNR049C, strain mso1, stronger effect = lower value): 0.99
- normalized growth (locus YOR001W, strain rrp6, stronger effect = lower value): 0.993
- normalized growth (locus YOR070C, strain gyp1, stronger effect = lower value): 0.996
- normalized growth (locus YOR080W, strain dia2, stronger effect = lower value): 0.977
- normalized growth (locus YOR083W, strain WHI5, stronger effect = lower value): 0.997
- normalized growth (locus YOR106W, strain vam3, stronger effect = lower value): 0.993
- normalized growth (locus YOR231W, strain MKK1, stronger effect = lower value): 0.97
- normalized growth (locus YOR265W, strain rbl2, stronger effect = lower value): 0.994
- normalized growth (locus YOR270C, strain vph1, stronger effect = lower value): 0.895
- normalized growth (locus YOR290C, strain snf2, stronger effect = lower value): 1.01
- normalized growth (locus YPL051W, strain arl3, stronger effect = lower value): 1
- normalized growth (locus YPL078C, strain atp4, stronger effect = lower value): 0.974
- normalized growth (locus YPL106C, strain sse1, stronger effect = lower value): 1
- normalized growth (locus YPL240C, strain hsp82, stronger effect = lower value): 1
- normalized growth (locus YPL256C, strain CLN2, stronger effect = lower value): 0.955

Structure (SMILES): C[C@H](NC(=O)/C(C#N)=C/c1ccc(O)c(O)c1)c1ccccc1
- normalized growth [13]: 0.985
- normalized growth [1]: 1.04
- normalized growth [2]: 0.961
- normalized growth [14]: 0.936
- normalized growth [3]: 0.992
- normalized growth [4]: 0.985
- normalized growth (locus YGR229C, strain SMI1, stronger effect = lower value): 0.93
- normalized growth [5]: 0.961
- normalized growth (locus YMR263W, strain SAP30, stronger effect = lower value): 1
- normalized growth [6]: 1.02
- normalized growth [7]: 0.978
- normalized growth [8]: 0.991
- normalized growth [9]: 0.987
- normalized growth [10]: 1
- normalized growth [12]: 0.968
- normalized growth [15]: 0.924
